Only some compounds are listed: those with a hit (about 2.9% of all), similar ones and a draw of the others.
GLP-1R agonist: agonists of human GLP-1 receptor. 380,000 compounds, 0.007% hits. P43220. HEK293 GLP-1R CRE-luciferase, luminescence, 4-6 h; cells express a hypersensitive GLP-1R form. Potency, µM (top dose mostly 45.6 µM), for inactives: top-dose activation, actives largely listed as activators; further: potency means the concentration at half of the fitted maximal effect; % of control where 0% means no effect
Target sequence (P43220 whole entry, looked up): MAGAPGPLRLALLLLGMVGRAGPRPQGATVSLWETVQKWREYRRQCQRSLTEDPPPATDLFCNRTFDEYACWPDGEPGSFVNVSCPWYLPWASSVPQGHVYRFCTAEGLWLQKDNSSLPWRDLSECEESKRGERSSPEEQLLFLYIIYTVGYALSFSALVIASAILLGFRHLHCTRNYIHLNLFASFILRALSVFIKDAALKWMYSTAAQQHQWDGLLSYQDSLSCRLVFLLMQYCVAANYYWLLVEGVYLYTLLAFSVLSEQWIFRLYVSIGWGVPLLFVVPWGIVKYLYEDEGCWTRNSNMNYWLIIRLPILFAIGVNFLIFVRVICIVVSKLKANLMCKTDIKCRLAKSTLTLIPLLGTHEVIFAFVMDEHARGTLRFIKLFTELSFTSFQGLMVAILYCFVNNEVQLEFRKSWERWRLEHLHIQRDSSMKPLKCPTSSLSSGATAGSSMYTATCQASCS
LDHA inh: LDHA (human) enzyme inhibition; purified LDHA, NADH/diaphorase-resazurin fluorescence; active compounds read low; activity change, % (values are at about 110 or 230 µM); AID 1347041; 480,000 compounds, 0.15% hits; P00338; in the data active means activity change below about -30%; inconclusive means mostly about -25% to -30%;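 further: plate controls were DMSO wells for no effect and wells without enzyme for full effect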
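Human LDH5 at 2 nM final in Tris HCl pH 7.4 with 0.06 mM NADH and 0.2 mM pyruvate, reacted 5 minutes at room temperature. Remaining NADH coupled via diaphorase/resazurin; resorufin fluorescence read at 0 and 20 minutes, normalized to enzyme-free and DMSO wells.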
ClpP mod: qHTS Assay for Activators of ClpP. purified B. subtilis ClpP, FRET peptide cleavage, 20 min. Potency, µM (top dose mostly 57.5 µM), for inactives: at the highest dose activity change, negative = active. 340,000 compounds, 1.9% hits. AID 651965, 2013; active means well fitted falling curve with a large enough effect; inconclusive means small, poorly fitted or top-dose-only effect; inactive means no such curve, though single readings can be large or run the other way; further: potency means the concentration at half of the fitted maximal effect; the source files actives as falling curves though it sought activators and does not explain the sign; nearly all actives have a fitted effect of over 65% in size
Target sequence (P80244 whole entry, looked up): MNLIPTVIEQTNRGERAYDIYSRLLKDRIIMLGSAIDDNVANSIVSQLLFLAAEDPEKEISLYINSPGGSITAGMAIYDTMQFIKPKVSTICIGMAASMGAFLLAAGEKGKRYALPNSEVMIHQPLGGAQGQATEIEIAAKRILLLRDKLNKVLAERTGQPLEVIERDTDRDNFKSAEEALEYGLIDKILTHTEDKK
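ClpP 10 microg/mL final, pH 8 Tris/KCl buffer with BSA, glycerol, Tween-20; compound pinned in; FRET-FV substrate; RT 20 min; Ex320/Em430; ΔFRET vs ADEP 5.8 microM, DMSO, no enzyme.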
GLP-1R inv ag: acts as inverse agonist at human GLP-1 receptor | P43220 | HEK293 GLP-1R CRE-luciferase, luminescence, 24 h; GLP-1R form is constitutively active | Potency, µM (doses to about 38.3 µM), inactives show at the top dose activity change, negative = inhibition, most hits filed as inhibitors | 410,000 compounds, 1.6% hits | AID 624417; further: potency means the concentration at half of the fitted maximal effect; on the % scale 0 is the no-effect control and ±100 the full control effect; nearly all actives have a fitted effect of over 55% in size
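Assay principle: reduced luminescence from a cAMP-responsive reporter in HEK293 cells co-expressing a constitutively active GLP-1R. Conditions: 24 hr compound incubation, 37 deg C, 5% CO2.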
p53 reactivator: mutant p53 re-activation in reporter cells. 320,000 compounds, 0.063% hits. H1299 p53-A138V BP100-luciferase reporter, luminescence, 24 h. Potency, µM (highest dose often 92.2 µM), for inactives: at the top dose activity change, positive = activation, actives largely listed as activators. AID 504706; further: potency means the concentration at half of the fitted maximal effect; % of control where 0% means no effect; nearly all actives have a fitted effect of over 45% in size
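p53-null H1299 cells stably carrying temperature-sensitive p53-A138V and a BP100-luciferase reporter were pinned with compounds (4-point, 1:5 series) and held 24 hrs at 37 deg C. Luminescence was read 10 min after detection reagent.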
GLP1R cytotox: cytotoxic in the GLP-1 receptor inverse agonist counter-screen; HEK293 cAMP-luciferase reporter cells, luminescence, 24 h; Potency, µM (titrated, usually from 38.3 µM), for inactives: at the highest dose activity change, negative = inhibition, most hits filed as inhibitors; 410,000 compounds, 0.13% hits;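 further: loss of luciferase light is scored as toxicity; potency means the concentration at half of the fitted maximal effect; on the % scale 0 is the no-effect control and ±100 the full control effect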
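Luminescence readout: signal drop marks cytotoxicity. Plated cells grew 12 h at 37 °C, 5% CO2, received 23 nL compound for 24 h, then got luciferase reagent, read after 12 min at RT.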
The depositor's hits bear a star; [ ] = remark or other dose. Unless noted, the call rests on the fitted dose curve; in most records, active means well fitted curve in the direction sought with a large enough effect; inconclusive means small, poorly fitted or top-dose-only effect, or another doubt; inactive means no such curve, though single readings can be large; an effect the other way counts as inactive or inconclusive.

What do the screens show for `COC(=O)CNC(c1ccccc1)c1cc(C)ccc1NC(=O)CNC(=O)OCc1ccccc1` (centres undefined)?
GLP-1R agonist: 7%; LDHA inh: 3; ClpP mod: -1%; GLP-1R inv ag: inconclusive; p53 reactivator: -3%; GLP1R cytotox: -23%

Results for Cc1ccc(CNC(=O)C2CCN(C(=O)c3ccc(-n4ccc5ccccc54)s3)CC2)cc1 ?
LDHA inh: -4; ClpP mod: inconclusive; GLP-1R inv ag: -11%; GLP1R cytotox: -2%

What do the screens show for `CCN1CC(CN(C)C(=O)c2nn(-c3ccccc3)c(=O)c3ccccc23)Oc2ccccc21` (centres undefined)?
LDHA inh: 7

How did Cc1ccc(S(=O)(=O)NCCCCCC(=O)Nc2nccs2)cc1 do in these assays?
GLP-1R agonist: -3%; LDHA inh: -3; ClpP mod: -2%; GLP-1R inv ag: 1%; p53 reactivator: 2%; GLP1R cytotox: 17%

Results for CC(C)c1ccc(NC(=O)C(c2ccc3c(c2)OCO3)N2CCCCC2)cc1 (centres undefined) ?
GLP-1R agonist: -3%; LDHA inh: -3; ClpP mod: -1%; GLP-1R inv ag: 4µM*; p53 reactivator: 15%; GLP1R cytotox: -17%

How did Cc1ccccc1OCCCC(=O)Nc1ccc(Br)cc1 do in these assays?
GLP-1R agonist: 3%; LDHA inh: 0; ClpP mod: 1%; GLP-1R inv ag: -33%; p53 reactivator: 8%; GLP1R cytotox: -1%

Results for O=C1C(Cc2ccccc2)Nc2ncnc(N3CCN(c4ccccc4)CC3)c2N1Cc1ccc(Cl)cc1 (centres undefined) ?
GLP-1R agonist: -4%; LDHA inh: -14; ClpP mod: -13%; GLP-1R inv ag: 11µM*; p53 reactivator: -6%; GLP1R cytotox: 34%

Results for Cc1cc2c(NC(=O)CC(C)(C)CC(=O)O)cccc2nn1 ?
GLP-1R agonist: -2%; LDHA inh: 10; ClpP mod: 0%; GLP-1R inv ag: 11%; p53 reactivator: 1%; GLP1R cytotox: -6%

What do the screens show for `COc1ccc(NC(=O)CC2C(=O)N(C)C(=S)N2CCc2ccc(F)cc2)cc1` (centres undefined)?
GLP-1R agonist: 5%; LDHA inh: -2; ClpP mod: -2%; GLP-1R inv ag: 11µM*; p53 reactivator: -3%; GLP1R cytotox: -21%

How did Cc1ccsc1/C=C/c1ccc2cccc(O)c2n1 do in these assays?
GLP-1R agonist: 16%; LDHA inh: 10; ClpP mod: -3%; GLP-1R inv ag: inconclusive; p53 reactivator: 40µM*; GLP1R cytotox: -26%

How did COc1ccc(OC)c(S(=O)(=O)Nc2cc(OC)c(Cl)cc2OC)c1 do in these assays?
GLP-1R agonist: 2%; LDHA inh: -1; ClpP mod: -3%; GLP-1R inv ag: 0%; GLP1R cytotox: 7%

How did FC(F)(F)c1cc(-c2ccco2)nc(-n2nnc3ccccc32)n1 do in these assays?
GLP-1R agonist: 0%; LDHA inh: -8; ClpP mod: 28µM*; GLP-1R inv ag: 7%; p53 reactivator: 2%; GLP1R cytotox: 1%

How did CCN1C(=O)[C@H]2[C@@H](c3ccc(-c4ccc(F)cc4)cc3)N3CCCC[C@@]3(C(=O)OC)[C@H]2C1=O do in these assays?
GLP-1R agonist: -6%; LDHA inh: 0; ClpP mod: -6%; GLP-1R inv ag: 5.6µM*; p53 reactivator: 11%; GLP1R cytotox: 8%

What do the screens show for `Cc1ccc(C)c(N2CCN(C(=S)Nc3ccc4nc(N5CCN(C)CC5)cc(C)c4c3)CC2)c1`?
GLP-1R agonist: 8%; LDHA inh: 0; ClpP mod: 3%; GLP-1R inv ag: 2.5µM*; p53 reactivator: 10%; GLP1R cytotox: -14%

How did CCOc1cc(S(=O)(=O)N2CCC(Cc3ccccc3)CC2)c(OCC)cc1-n1cnnn1 do in these assays?
GLP-1R agonist: 5%; LDHA inh: -2; ClpP mod: 14µM*; GLP-1R inv ag: inconclusive; p53 reactivator: 1%; GLP1R cytotox: 4%

How did COc1cccc(CCN2CCC(CNS(=O)(=O)c3cc(-c4cc(C)no4)ccc3OC)CC2)c1 do in these assays?
GLP-1R agonist: 5%; LDHA inh: -22; ClpP mod: -4%; GLP-1R inv ag: inconclusive; p53 reactivator: 1%; GLP1R cytotox: inconclusive

How did COCCn1c(SC(C)C(=O)OC)nc2c1c(=O)[nH]c(=O)n2C (centres undefined) do in these assays?
LDHA inh: -4

How did CCn1c2ccccc2c2cc(CN3CCN(Cc4cc(OC)c(O)c(OC)c4)CC3)ccc21 do in these assays?
LDHA inh: 23; ClpP mod: -7%; GLP-1R inv ag: 11µM*; GLP1R cytotox: -1%

How did COc1cc(C2CC(=O)N(Cc3ccc(F)cc3)c3ccccc3S2)cc(OC)c1OC (centres undefined) do in these assays?
GLP-1R agonist: -7%; LDHA inh: -6; ClpP mod: 0%; GLP-1R inv ag: 11µM*; GLP1R cytotox: 4%

What do the screens show for `Cc1cccc2cc3c(nc12)SC(=NCC1CCCO1)N(Cc1ccco1)C3` (centres undefined)?
GLP-1R agonist: -18%; LDHA inh: -3; ClpP mod: inconclusive; GLP-1R inv ag: inconclusive; p53 reactivator: -34%; GLP1R cytotox: inconclusive

What do the screens show for `CC(=O)c1ccc(C(=O)N(CCCN(C)C)c2nc3c(C)c(C)ccc3s2)cc1`?
GLP-1R agonist: -3%; LDHA inh: -1; ClpP mod: 0%; GLP-1R inv ag: inconclusive; GLP1R cytotox: -8%

What do the screens show for `CCC(Sc1ncccc1C(=O)Oc1cccc([N+](=O)[O-])c1)C(=O)Nc1ccccc1OC` (centres undefined)?
GLP-1R agonist: -2%; LDHA inh: -2; ClpP mod: 35µM*; GLP-1R inv ag: inconclusive; p53 reactivator: 20%; GLP1R cytotox: 0%

What do the screens show for `CCOC(=O)N1CCc2c(sc3c2C(=O)NC(c2ccccc2)N3)C1` (centres undefined)?
GLP-1R agonist: -17%; LDHA inh: 20; ClpP mod: 28µM*; GLP-1R inv ag: -1%; p53 reactivator: 4%; GLP1R cytotox: 4%

How did CCOC(=O)CCC(NC(=O)c1cncc(O)c1)C(=O)OCC (centres undefined) do in these assays?
GLP-1R agonist: 1%; LDHA inh: -7; ClpP mod: 28µM*; GLP-1R inv ag: 0%; p53 reactivator: 3%; GLP1R cytotox: 7%

Results for COc1ccc(S(=O)(=O)Nc2c(O)c3ccccc3oc2=O)cc1 ?
GLP-1R agonist: 8%; LDHA inh: -10; GLP-1R inv ag: 18%; p53 reactivator: -4%; GLP1R cytotox: 11%
